# Results taken from the supplement of paper PMC6555819.
# Legend:
# Test in all cases: PBM binding z-score (relative to random genomic background probes); higher = stronger binding; sequences stand for … in GC…GCGATTGACAGCGTAGAATGAAGG
# [1] = test system: PPARg:RXRa DBDmut IVT, anti-RXR (DBD mutation: RXRa K156A/R161A, NR concentration 270 nM, RXRa partner concentration 90 nM)
# Procedure, shortened: (§1)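 Antibodies against each partner of ligand-free nuclear receptor dimers (one per run) detected binding on custom Agilent 4×180K protein-binding microarrays after 1 h incubation. The double-stranded probes had 34-nt variable regions carrying direct-repeat seeds, single-nucleotide variants, half-site ablations and random human genomic background sequences. Binding z-scores, from regression-normalized fluorescence, use the random background probes as reference.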
# [2] = test system: PPARg:RXRa IVT, anti-PPARg (NR concentration 270 nM, RXRa partner concentration 90 nM)
# Procedure, shortened: as §1
# [3] = test system: PPARg DBDmut:RXRa IVT, anti-PPARg (DBD mutation: PPARg1 K132A/R137A, NR concentration 270 nM, RXRa partner concentration 90 nM)
# Procedure, shortened: as §1
# [4] = test system: PPARg DBDmut IVT, anti-PPARg (DBD mutation: PPARg1 K132A/R137A, NR concentration 270 nM)
# Procedure, shortened: as §1
# [5] = test system: PPARg homodimer (NR concentration 180 nM)
# Procedure, shortened: as §1
# [6] = test system: PXR:RXRa (NR concentration 270 nM, RXRa partner concentration 90 nM)
# Procedure, shortened: as §1
# [7] = test system: PXR homodimer (NR concentration 270 nM)
# Procedure, shortened: as §1
# [8] = test system: RARa:RXR (NR concentration 270 nM, RXRa partner concentration 90 nM)
# Procedure, shortened: as §1
# [9] = test system: RARa homodimer (NR concentration 270 nM)
# Procedure, shortened: as §1
# [10] = test system: RARb:RXRa (NR concentration 270 nM, RXRa partner concentration 90 nM)
# Procedure, shortened: as §1
Sequence,PBM binding z-score [1],PBM binding z-score [2],PBM binding z-score [3],PBM binding z-score [4],PBM binding z-score [5],PBM binding z-score [6],PBM binding z-score [7],PBM binding z-score [8],PBM binding z-score [9],PBM binding z-score [10]
GCATATAGGTAATACAAGGTGAATGTCCGATTGT,4.28,3.39,1.78,0.61,0.903,0.286,0.012,0.602,0.84,0.305
AGAACGAGGGAAATGAGTTGATAGCACGGGTGGC,-0.231,-0.564,0.432,-0.941,-0.441,-0.411,0.0651,-0.474,-0.0061,-0.45
TGAATGAGGTTAAAGATCAGGGAACGTGGCGTCG,2.04,3.27,0.612,0.495,1.15,1.99,0.0833,3.37,0.135,1.97
CGAACTAGGCCAAGGACAGTGAATCTCCGCACGC,6.24,4.83,0.31,-0.452,-0.431,-0.557,-0.632,-0.45,-0.416,0.81
AATACAGGGTCACTAGGCCAGAGGAGGTACGAAT,3.99,5.89,1.86,1.11,2.18,2.95,0.559,4.12,0.96,4.17
ATCGAAAGGTCGACGTGGTGAGTATACACCGTTT,0.406,1.46,0.651,0.527,1.02,2.18,0.102,3.07,0.487,3.66
GCTGCTAGGTCAGGTTGGGCAGCTAACGGGTACG,2.83,1.93,-0.639,-0.804,0.77,-0.238,-0.455,0.335,-0.329,3.17
ATCGAAAGGTCGTAGGTGAGTATACCCACCCGAA,-0.212,2.34,1.08,0.645,1.97,3.12,0.577,4.04,0.489,3.76
TCTACTTGGTCAAAGGTCACACACTCGAAATGCG,3.83,6.58,2.43,3.34,4.9,6.09,1.84,7.73,4.11,5.29
GGCACGAGGGCAAGTTGATAGCAGAGTTTGATGG,2.14,1.32,-0.405,-1.03,0.282,1.01,0.171,0.665,-0.327,2.59
CAAACTTGGTCACAGAGGTCAAAGTCCGTGCGTA,2.87,4.58,0.599,0.268,3.66,6.07,3.89,6.64,1.42,4.34
CGTACTGGGCCATCAGGTCATTGATATCAACGTT,5.01,4.86,0.473,-0.333,1.12,1.67,0.831,1.88,-0.122,1.93
TCGAGTAGGTTAGTCGGGTCATTCAGCCAACATA,2.57,3.67,-0.174,-0.903,1.13,2.57,1.01,2.77,-0.535,1.79
CCTACTGGGGCAGAAAGGTTACCATACCATCCGG,3,4,0.246,-0.987,1.63,0.791,-0.188,1.85,0.396,1.87
GCGACTGGGGCAAAGAAGGTTACCATAAGGTTGG,4.68,3.4,-0.0271,-0.382,0.618,1.11,-0.136,1.22,-0.528,1.59
CCTTACGGGTCACTGACAGGTAATAGCATTTGGA,3.21,3.64,1.3,1.52,4.26,2.95,-0.116,4.05,1.66,3.79
CTACCAAGGTGAGCAAGGTCGTTGATTACTATTC,1.33,1.62,-0.318,-0.00619,0.031,1.79,0.655,1.44,-0.327,1.64
CCTATTAGTTGTCCATAAGGGCAACCGAAGCTCG,0.332,0.804,0.706,1.02,1.69,0.563,0.996,1.1,2.11,1.44
ATCTCTAGGAAACCAAGTTCAGTGAATGCCGAAC,-0.471,0.0982,0.852,0.501,0.854,1.17,1.48,0.595,1.12,0.938
CCGACTGGGGCAGAAAGGTTACCAAACCATCCGG,1.37,1.71,-0.76,-0.56,0.448,0.803,-0.532,1.58,-0.491,1.86
GCTAGCAGGCCATTTGGGTCACTCACTGACGGGC,2.26,2.51,-1.21,-1.1,0.122,0.354,-0.0107,0.762,-0.483,1.45
ACTATTAGTTGACTTAGGGCTACCGATACGACGC,-0.203,0.114,1.14,0.816,0.416,-0.151,-0.109,0.146,0.74,0.27
TCGAGTAGGTTAGTCGGGGCACTCAGCCAACATA,2.29,2.16,-0.475,-0.114,0.481,0.0586,-0.241,0.247,-0.581,0.524
TCTTATAGATCAAGCAGGTTAAGAAAGCCTGAGT,2.41,0.395,0.287,0.665,0.243,0.691,0.364,0.658,0.426,0.33
CCTTACGGGTCACGAGGTAATAGCACGACGAGCG,4.44,5.5,3.05,1.21,4.14,4.07,0.0228,5.59,1.16,4.46

Sequence,PBM binding z-score [1],PBM binding z-score [2],PBM binding z-score [3],PBM binding z-score [4],PBM binding z-score [5],PBM binding z-score [6],PBM binding z-score [7],PBM binding z-score [8],PBM binding z-score [9],PBM binding z-score [10]
TAGCCTAGGTCTTGCGGGCCAGTATAGTGTCGGC,-0.581,-0.0643,-0.303,-0.84,-1.39,-1.05,-1.29,-0.863,-1.17,-0.327
CGTCCAATGTCAATGCTAGGTCAGTGAAAGCATT,0.333,0.858,-0.586,-0.143,0.93,0.655,-0.0465,1.27,-0.0899,2.17
CGTCCAAGATCAAGGTCAGTGAAAGAGACTCGAA,1.25,1.67,-0.223,-0.447,1.25,1.82,0.628,2.07,0.651,3.28
TCTTGTAGATCAACAGGATGTTAAGAAAGATCGA,1.7,0.652,0.783,1.26,-0.565,0.147,-0.381,0.44,0.0345,-0.191
CTCGAAAGGTCGTGATCAGGTGAGTATACCAAAC,0.796,1.71,1.37,0.63,2.1,3.28,-0.0349,4.26,0.477,3.96
CAGCCTAGGTTAGGGCCAGTATAGGAGGAACGTT,-0.289,-0.377,-1.05,-1.1,-1.26,-0.636,-0.655,-0.399,-0.834,0.516
CCTATTAATTGACCATAAGGGCAACCGAAGCTCG,0.352,0.562,0.908,0.978,2.66,0.673,1.92,1.11,3.76,1.42
ATATCTAGGTAAAGATAGTTCAGTGAATGCAAAT,5.82,5.59,2.76,1.53,1.12,0.896,0.584,0.384,0.705,0.775
AGGACGAGGGCAATGAGTTGATAGCACGGGTGGC,1.76,1.02,0.439,0.19,0.218,1.55,4.82,0.678,-0.00105,2.12
TCGAGTAGGTTAACAATGGGGCATTCAGCTTTCT,3.65,2.78,0.124,0.191,0.25,0.403,-0.277,0.753,-0.553,0.976
TAGCCTAGGTCATTCAGGGGCGAGTATAGAAAGC,1.58,3.05,0.363,0.38,1.3,4.17,-0.00215,3.55,0.172,3.89
GCTAGTTGGTCATTAAAAGGTCACACACCGGTCG,1.97,2.97,-0.134,0.443,4.31,5.25,1.39,6.14,1.98,4.4
ATCGAAAGGTCGACGAGGTTAGTATACACCGTTT,0.568,1.88,1.2,0.625,1.24,4.03,2.16,3.97,0.691,3.86
TCATCTAGGTAAATGCTAGGTGAAAGTCCGATCT,3.81,3.11,1.09,0.995,0.213,0.375,-0.263,0.578,-0.0135,0.219
TCTTGCAGATCAATAGAGGTTAAGAAAGTGCGCT,0.862,0.37,0.336,-0.0409,-0.12,3.03,0.036,1.91,-0.478,0.805
CCTTGGAGGACAGAAGGTCAGAGCTGTCCGCTTT,0.658,1.17,-1.14,-2.25,1.98,1.69,0.0669,2.36,0.737,3.29
CCTACTGGGCCAAAAAGGTCATTCATGCCGATAA,3.69,3.97,-0.431,0.123,4.57,5.41,4.84,5.86,2.12,4.22
TGCCAAAGTTCAAAGGTAACGTAAGTATCCACAC,-0.203,3.58,0.542,1.37,4.73,6.14,4.67,7.24,1.95,5.19
ATACCAAGGTGATCGTGAGGCCGTTGATACTAAC,0.533,1.06,0.198,0.471,0.381,0.595,0.275,1.03,-0.0475,0.735
CGTCCAAGGTCATAGGAGGTTAGTGAAGACAGAT,2.69,3.67,0.657,-0.0801,3,5.46,2.22,4.61,1.31,5.06
ACTATTAGTTGAGACGAGGGCCACCGATAGGTTG,-0.292,0.0879,0.833,0.398,-0.375,-0.504,-0.253,-0.185,0.235,0.235
CCTACTGGGCCATGGTCATTGATCAGTCAAAGCA,3.04,3.48,-0.574,-0.734,0.222,-0.316,-0.489,-0.363,-1.03,0.532
TCTTGTAGATCAACAGGAGGTTAAGAATGATCGA,1.72,0.852,0.795,0.577,0.581,0.825,0.00794,0.975,0.614,0.678
ATCTCTAGGTAAAAGTTCAGTTAATCCCGAGGAT,1.85,3.99,1.85,1.29,2.13,2.28,2.02,1.85,1.39,2.24
